In the supplement of paper PMC10849652:
About 7,900 targets were measured; listed, in parts, are those with a hit and a random draw of the rest. About 0.6% of all pairs of compound and target were hits. Unmarked numbers belong to inactive results.

Key:
Assay in all cases: log2 fold change, soluble protein after heating vs DMSO (PISA); higher = thermal stabilisation; K562 cells, 10 uM, 30 min; active = over 0.2 and 3.5 SD of the protein, either way, in both replicates (recomputed)
[1] = compound: NC(=O)Nc1cc(-c2cccc(F)c2)sc1C(=O)N[C@H]1CCCNC1
Outline: (§1)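 Soluble protein was quantified by TMTpro 16plex LC-MS/MS after channel sums were equalised. It was obtained as the supernatant after 21,000xg for 90 min from pooled aliquots of K562 cells (2×10^6 cells/mL, 10 μM compound, 30 min) heated for 3 min across 48°C-58°C and extracted in PBS with 0.5% NP-40 at 4°C. Thermal stability values are relative to control samples and come from duplicates. They are given as log2 fold changes.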

[2] = compound: NC(=O)c1cnc(N[C@@H]2CCCC[C@@H]2N)nc1Nc1cccc(-n2nccn2)c1
Outline: as §1

[3] = compound: NC1(c2ccc(-c3nc4ccn5c(=O)[nH]nc5c4cc3-c3ccccc3)cc2)CCC1
Outline: as §1

[4] = compound: NCC(=O)Nc1ccc(-n2nc(C(F)(F)F)cc2-c2ccc3c(ccc4ccccc43)c2)cc1
Outline: as §1

entinostat = compound: Nc1ccccc1NC(=O)c1ccc(CNC(=O)OCc2cccnc2)cc1 [entinostat]
Outline: as §1

vorinostat = compound: O=C(CCCCCCC(=O)Nc1ccccc1)NO [vorinostat]
Outline: as §1

citarinostat = compound: O=C(CCCCCCNC(=O)c1cnc(N(c2ccccc2)c2ccccc2Cl)nc1)NO [citarinostat]
Outline: as §1

silmitasertib = compound: O=C(O)c1ccc2c(c1)nc(Nc1cccc(Cl)c1)c1ccncc12 [silmitasertib]
Outline: as §1

[5] = compound: O=C1NC(=O)C(c2cnc3ccccn23)=C1c1cn2c3c(cc(F)cc13)CN(C(=O)N1CCCCC1)CC2
Outline: as §1

[6] = compound: c1cc(OCCN2CCCCC2)cc(-c2n[nH]c3ccc(-c4nnc[nH]4)cc23)c1
Outline: as §1

entospletinib = compound: c1cn2cc(-c3ccc4cn[nH]c4c3)nc(Nc3ccc(N4CCOCC4)cc3)c2n1 [entospletinib]
Outline: as §1

Chain of UniProt P51812 (P51812 whole entry, looked up): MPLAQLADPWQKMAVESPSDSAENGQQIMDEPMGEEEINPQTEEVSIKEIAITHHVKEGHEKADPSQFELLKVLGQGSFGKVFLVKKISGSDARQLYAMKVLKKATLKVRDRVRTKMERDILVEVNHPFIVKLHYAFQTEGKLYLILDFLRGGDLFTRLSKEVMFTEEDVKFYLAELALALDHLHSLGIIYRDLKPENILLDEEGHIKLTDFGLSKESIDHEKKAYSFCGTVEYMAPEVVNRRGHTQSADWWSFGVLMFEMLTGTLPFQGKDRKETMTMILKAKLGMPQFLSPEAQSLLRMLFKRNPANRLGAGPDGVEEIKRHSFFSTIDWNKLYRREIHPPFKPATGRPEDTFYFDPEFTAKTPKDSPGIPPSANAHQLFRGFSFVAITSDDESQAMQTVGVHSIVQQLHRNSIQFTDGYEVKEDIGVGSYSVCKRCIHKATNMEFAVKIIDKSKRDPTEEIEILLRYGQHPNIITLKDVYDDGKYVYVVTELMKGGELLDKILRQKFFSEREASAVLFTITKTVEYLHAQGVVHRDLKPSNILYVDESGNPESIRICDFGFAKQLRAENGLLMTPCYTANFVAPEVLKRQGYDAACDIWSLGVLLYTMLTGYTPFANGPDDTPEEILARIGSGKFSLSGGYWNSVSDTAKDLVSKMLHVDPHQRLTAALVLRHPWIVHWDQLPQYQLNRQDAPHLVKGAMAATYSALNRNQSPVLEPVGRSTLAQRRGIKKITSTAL
Chain of UniProt Q13530 (Q13530 whole entry, looked up): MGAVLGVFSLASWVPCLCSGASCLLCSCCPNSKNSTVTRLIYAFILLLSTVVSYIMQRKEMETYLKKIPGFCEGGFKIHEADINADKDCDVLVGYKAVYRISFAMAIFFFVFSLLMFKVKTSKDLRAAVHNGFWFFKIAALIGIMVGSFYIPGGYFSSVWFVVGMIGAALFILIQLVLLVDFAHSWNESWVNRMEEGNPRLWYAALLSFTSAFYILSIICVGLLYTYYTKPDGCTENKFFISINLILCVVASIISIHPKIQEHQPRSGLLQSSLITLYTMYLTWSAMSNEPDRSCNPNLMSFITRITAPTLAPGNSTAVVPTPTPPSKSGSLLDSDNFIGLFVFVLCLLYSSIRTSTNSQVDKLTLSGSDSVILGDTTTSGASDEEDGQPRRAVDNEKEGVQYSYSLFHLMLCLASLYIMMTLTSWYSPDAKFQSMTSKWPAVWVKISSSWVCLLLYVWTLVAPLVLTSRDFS
Chain of UniProt P04049 (P04049 whole entry, looked up): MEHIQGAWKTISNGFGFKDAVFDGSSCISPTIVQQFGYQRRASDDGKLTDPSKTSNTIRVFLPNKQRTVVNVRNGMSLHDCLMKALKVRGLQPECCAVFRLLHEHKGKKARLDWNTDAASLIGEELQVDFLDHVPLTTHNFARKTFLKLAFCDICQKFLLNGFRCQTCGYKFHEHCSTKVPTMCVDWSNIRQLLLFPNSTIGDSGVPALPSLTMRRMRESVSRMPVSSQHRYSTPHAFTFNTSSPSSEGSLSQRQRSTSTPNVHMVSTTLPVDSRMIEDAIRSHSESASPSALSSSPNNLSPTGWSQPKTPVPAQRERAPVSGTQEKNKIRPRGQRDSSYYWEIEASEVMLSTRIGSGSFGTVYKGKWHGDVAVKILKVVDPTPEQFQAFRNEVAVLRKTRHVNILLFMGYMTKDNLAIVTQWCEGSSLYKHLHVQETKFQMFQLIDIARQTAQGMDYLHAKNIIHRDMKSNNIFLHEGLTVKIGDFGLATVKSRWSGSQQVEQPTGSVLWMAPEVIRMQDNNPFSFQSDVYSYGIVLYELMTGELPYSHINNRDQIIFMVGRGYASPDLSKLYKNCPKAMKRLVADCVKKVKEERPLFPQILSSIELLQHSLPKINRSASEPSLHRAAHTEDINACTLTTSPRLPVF
Chain of UniProt P46063 (P46063 whole entry, looked up): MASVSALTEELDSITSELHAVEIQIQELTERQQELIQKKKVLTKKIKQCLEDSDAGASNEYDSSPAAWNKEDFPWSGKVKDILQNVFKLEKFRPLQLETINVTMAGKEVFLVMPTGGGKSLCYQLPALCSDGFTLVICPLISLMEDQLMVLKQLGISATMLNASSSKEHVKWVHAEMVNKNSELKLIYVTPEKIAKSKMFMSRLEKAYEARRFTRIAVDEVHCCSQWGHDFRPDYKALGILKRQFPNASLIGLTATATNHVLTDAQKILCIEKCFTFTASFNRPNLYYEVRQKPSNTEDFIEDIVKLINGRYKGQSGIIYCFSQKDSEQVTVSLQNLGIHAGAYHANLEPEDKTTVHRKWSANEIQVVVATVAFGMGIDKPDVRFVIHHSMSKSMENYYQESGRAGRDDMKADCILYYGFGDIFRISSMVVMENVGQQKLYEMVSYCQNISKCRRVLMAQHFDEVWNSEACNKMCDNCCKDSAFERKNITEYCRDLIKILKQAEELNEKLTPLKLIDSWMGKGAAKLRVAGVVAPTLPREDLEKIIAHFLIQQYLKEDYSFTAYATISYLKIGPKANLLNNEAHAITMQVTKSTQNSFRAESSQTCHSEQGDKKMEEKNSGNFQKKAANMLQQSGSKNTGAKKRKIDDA
Chain of UniProt P27694 (P27694 whole entry, looked up): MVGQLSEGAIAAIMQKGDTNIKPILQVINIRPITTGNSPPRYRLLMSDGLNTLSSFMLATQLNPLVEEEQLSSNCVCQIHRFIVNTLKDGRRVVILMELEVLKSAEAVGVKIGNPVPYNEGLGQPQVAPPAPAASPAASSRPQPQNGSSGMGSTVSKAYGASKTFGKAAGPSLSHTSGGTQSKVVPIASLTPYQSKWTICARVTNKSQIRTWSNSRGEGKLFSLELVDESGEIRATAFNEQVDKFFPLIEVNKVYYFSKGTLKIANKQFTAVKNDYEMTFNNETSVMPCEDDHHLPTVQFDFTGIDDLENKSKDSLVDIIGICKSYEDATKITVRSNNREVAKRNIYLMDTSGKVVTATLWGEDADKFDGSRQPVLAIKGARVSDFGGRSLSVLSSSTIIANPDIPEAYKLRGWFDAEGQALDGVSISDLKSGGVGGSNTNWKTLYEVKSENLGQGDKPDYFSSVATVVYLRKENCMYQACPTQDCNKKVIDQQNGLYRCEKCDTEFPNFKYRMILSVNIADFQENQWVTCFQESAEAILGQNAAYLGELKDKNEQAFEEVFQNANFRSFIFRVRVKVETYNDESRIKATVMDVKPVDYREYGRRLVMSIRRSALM
Chain of UniProt Q14151 (Q14151 whole entry, looked up): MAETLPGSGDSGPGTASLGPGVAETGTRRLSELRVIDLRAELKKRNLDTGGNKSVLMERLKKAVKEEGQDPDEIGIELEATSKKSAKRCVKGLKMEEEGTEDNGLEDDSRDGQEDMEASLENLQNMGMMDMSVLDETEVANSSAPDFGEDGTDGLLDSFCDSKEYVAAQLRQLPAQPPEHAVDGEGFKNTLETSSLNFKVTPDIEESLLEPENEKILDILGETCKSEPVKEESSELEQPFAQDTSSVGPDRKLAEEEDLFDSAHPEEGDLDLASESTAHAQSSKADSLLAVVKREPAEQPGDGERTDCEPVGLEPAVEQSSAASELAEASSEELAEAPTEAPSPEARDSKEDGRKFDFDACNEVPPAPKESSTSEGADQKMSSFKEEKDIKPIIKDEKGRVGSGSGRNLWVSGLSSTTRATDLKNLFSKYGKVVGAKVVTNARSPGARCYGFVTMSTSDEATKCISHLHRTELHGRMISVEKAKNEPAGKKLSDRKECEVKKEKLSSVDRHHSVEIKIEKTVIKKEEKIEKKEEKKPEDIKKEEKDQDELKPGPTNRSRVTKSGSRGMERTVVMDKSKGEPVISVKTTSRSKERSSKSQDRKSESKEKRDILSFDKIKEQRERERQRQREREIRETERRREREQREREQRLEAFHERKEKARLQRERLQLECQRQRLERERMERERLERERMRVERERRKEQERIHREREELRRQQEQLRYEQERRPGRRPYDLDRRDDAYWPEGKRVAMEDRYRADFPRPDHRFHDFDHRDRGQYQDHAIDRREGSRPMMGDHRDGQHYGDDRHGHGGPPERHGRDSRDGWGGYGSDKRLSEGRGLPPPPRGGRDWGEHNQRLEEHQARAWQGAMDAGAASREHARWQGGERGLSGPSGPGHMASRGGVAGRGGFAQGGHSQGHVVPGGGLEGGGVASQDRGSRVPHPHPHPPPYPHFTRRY
Chain of UniProt Q9UKM9 (Q9UKM9 whole entry, looked up): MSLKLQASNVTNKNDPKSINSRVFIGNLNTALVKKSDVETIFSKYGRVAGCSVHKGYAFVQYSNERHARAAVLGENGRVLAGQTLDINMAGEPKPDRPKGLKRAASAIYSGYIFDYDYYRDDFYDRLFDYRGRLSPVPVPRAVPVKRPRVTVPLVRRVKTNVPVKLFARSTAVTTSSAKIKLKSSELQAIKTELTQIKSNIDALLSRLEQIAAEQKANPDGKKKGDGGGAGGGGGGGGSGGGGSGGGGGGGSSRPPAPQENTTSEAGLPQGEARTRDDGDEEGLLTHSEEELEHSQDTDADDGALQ
Chain of UniProt O43818 (O43818 whole entry, looked up): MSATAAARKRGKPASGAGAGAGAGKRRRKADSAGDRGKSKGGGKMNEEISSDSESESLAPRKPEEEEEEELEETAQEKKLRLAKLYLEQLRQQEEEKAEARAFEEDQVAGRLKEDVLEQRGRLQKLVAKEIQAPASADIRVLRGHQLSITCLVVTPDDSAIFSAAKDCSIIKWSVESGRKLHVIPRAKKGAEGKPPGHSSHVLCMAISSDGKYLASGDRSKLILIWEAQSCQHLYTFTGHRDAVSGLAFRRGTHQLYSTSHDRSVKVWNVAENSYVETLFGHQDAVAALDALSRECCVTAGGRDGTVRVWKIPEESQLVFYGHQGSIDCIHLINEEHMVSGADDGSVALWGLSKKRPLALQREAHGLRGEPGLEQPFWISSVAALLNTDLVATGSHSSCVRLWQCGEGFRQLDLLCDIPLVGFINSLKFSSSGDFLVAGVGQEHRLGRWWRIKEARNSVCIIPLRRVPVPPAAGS
Chain of UniProt O95059 (O95059 whole entry, looked up): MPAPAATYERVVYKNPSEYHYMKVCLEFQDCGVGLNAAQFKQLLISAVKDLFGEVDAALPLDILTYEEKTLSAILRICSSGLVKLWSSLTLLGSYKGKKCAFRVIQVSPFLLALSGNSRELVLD

Target | log2 fold change [1] | log2 fold change [2] | log2 fold change [3] | log2 fold change [4] | log2 fold change (entinostat) | log2 fold change (vorinostat) | log2 fold change (citarinostat) | log2 fold change (silmitasertib) | log2 fold change [5] | log2 fold change [6] | log2 fold change (entospletinib)
RDH13 (UniProt Q8NBN7) | -0.038 | -0.049 | -0.064 | -0.055 | -0.032 | 0.002 | 0.029 | -0.013 | -0.029 | -0.02 | -0.009
SERINC3 (UniProt Q13530) | -0.111 | -0.027 | -0.195 | -0.267 | -0.07 | -0.044 | -0.093 | 0.054 | 0.018 | -0.031 | 0.01
RAB8B (UniProt Q92930) | 0.203 | 0.017 | -0.053 | 0.2 | 0.116 | 0.073 | 0.03 | -0.049 | -0.013 | 0.093 | -0.04
RAF1 isoform 2 (UniProt P04049) | -0.208 | -0.012 | 0.086 | -0.017 | -0.033 | 0.069 | -0.037 | -0.033 | -0.13 | -0.133 | -0.007
RGS10 (UniProt O43665) | 0.077 | 0.068 | -0.037 | 0.11 | 0.038 | 0.054 | 0.087 | 0.01 | -0.057 | 0.033 | -0.006
RALY (UniProt Q9UKM9) | -0.039 | 0.071 | 0.353 | 0.026 | -0.02 | -0.105 | -0.064 | 0.128 | 0.072 | -0.106 | -0.001
RPS2 (UniProt P15880) | 0.035 | 0.081 | 0.195 | 0.089 | -0.036 | 0.001 | -0.079 | 0.01 | 0.086 | -0.189 | 0.08
RAB5IF isoform 5 (UniProt Q9BUV8) | 0.008 | 0.103 | 0.003 | -0.107 | 0.007 | -0.019 | 0.225 | -0.032 | 0.168 | 0.047 | -0.086
RETREG3 (UniProt Q86VR2) | 0.046 | -0.033 | -0.047 | 0.048 | 0.007 | -0.045 | 0.003 | 0.04 | -0.086 | -0.03 | 0.015
RPS6KA3 (UniProt P51812) | -0.076 | -0.177 | -0.203 | -0.029 | 0.044 | 0.048 | 0.079 | -0.038 | -0.046 | -0.241 | 0.037
ROR2 (UniProt Q01974) | -0.007 | -0.01 | -0.03 | -0.04 | 0.004 | 0.003 | 0.078 | -0.027 | 0.012 | -0.151 | -0.025
RTN4IP1 (UniProt Q8WWV3) | -0.057 | -0.218 | -0.085 | -0.024 | 0.009 | 0.111 | 0.316 | 0.069 | 0.079 | -0.198 | -0.003
RPS27A (UniProt P62979) | 0.024 | 0.16 | 0.286 | 0.177 | -0.047 | -0.007 | -0.211 | 0.05 | 0.064 | -0.06 | 0.222
SCO2 (UniProt O43819) | -0.598 (active) | -0.078 | 0.015 | 0.006 | -0.266 | 0.011 | -0.001 | -0.078 | -0.092 | 0.118 | -0.118
RTF2 (UniProt Q9BY42) | -0.134 | 0.012 | 0.124 | -0.081 | -0.023 | -0.062 | 0.133 | 0.133 | -0.189 | 0.028 | -0.069
RNF167 (UniProt Q9H6Y7) | 0.015 | -0.062 | -0.278 | -0.03 | -0.032 | 0.014 | – | 0.095 | -0.028 | – | –
RPA1 (UniProt P27694) | -0.189 | 0.007 | -0.049 | -0.052 | 0.06 | 0.106 | 0.079 | -0.02 | -0.046 | 0.006 | -0.024
RPS21 (UniProt P63220) | 0.022 | 0.018 | 0.114 | -0.012 | -0.061 | -0.059 | 0.002 | 0.008 | 0.045 | -0.015 | -0.016
RABGAP1L isoform 3 (UniProt Q5R372) | -0.012 | -0.012 | -0.05 | 0.036 | 0.016 | 0.025 | 0.06 | 0.019 | 0.073 | -0.011 | -0.021
RECQL (UniProt P46063) | 0.034 | -0.076 | -0.047 | -0.033 | 0.001 | 0.045 | 0.092 | -0.028 | -0.019 | -0.03 | 0.012
RNF14 (UniProt Q9UBS8) | -0.016 | -0.054 | -0.157 | 0.008 | 0.037 | 0.021 | -0.006 | 0.003 | -0.127 | -0.007 | 0.035
RPP25L (UniProt Q8N5L8) | 0.003 | -0.052 | -0.012 | -0.032 | -0.001 | -0.014 | -0.08 | 0.073 | 0.183 | -0.075 | 0.066
RBM17 (UniProt Q96I25) | 0.021 | 0.037 | 0.003 | -0.07 | 0.08 | 0.092 | 0.056 | 0.036 | 0.027 | -0.127 | -0.007
SAFB2 (UniProt Q14151) | 0.116 | 0.084 | 0.255 | 0.043 | -0.076 | -0.016 | -0.098 | 0.119 | 0.084 | -0.038 | 0.05
RRP9 (UniProt O43818) | 0 | 0.053 | 0.14 | 0.08 | -0.002 | -0.035 | 0.003 | 0.069 | 0.112 | -0.073 | 0.012
RPP14 (UniProt O95059) | 0.063 | -0.006 | -0.003 | 0.138 | -0.065 | -0.033 | 0.051 | 0.06 | 0.027 | -0.107 | -0.066
SELENOH (UniProt Q8IZQ5) | 0.227 | 0.194 | 0.011 | 0.049 | 0.066 | -0.007 | 0.067 | 0.011 | 0.038 | 0.053 | -0.143
